PubChem BioAssay (NCATS)
Inconclusive results are not listed. Activity calls are given as the source filed them. Unless noted, calls follow the shape of the dose curve; as a rule, active = well fitted curve in the direction sought with a large enough effect; inconclusive = small, poorly fitted or top-dose-only effect, or another doubt; inactive = no such curve, though single readings can be large; an effect the other way counts as inactive or inconclusive.

Columns and labels:
[1] = MultiTox-Fluor Cytotoxicity Assay - LYMP1-001 - Dead Cells (AID 946)
Method in brief: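 Cytotoxicity as increased dead-cell protease fluorescence (bis-AAF-R110, 485/520 nm), read 60 min after MultiTox-Fluor reagent. Human lymphoblastoid line exposed 16 h; Hill-fitted AC50, with DMSO as 0% and 15 uM tetraoctylammonium bromide as 100%.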

[2] = MultiTox-Fluor Cytotoxicity Assay - LYMP1-001 - Live Cells (AID 947)
[3] = Cell Viability - LYMP1-002 - Assay at 16 hr (AID 948)
Method in brief: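 Human lymphoblastoid cells (LYMP1-002), 2500/well, were preincubated 5 hr at 37 C, then exposed to compounds for 16 hr at 37 C in complete medium. Cellular ATP was read by CellTiter-Glo luminescence after 30 min at room temperature; AC50 from Hill fits.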

[4] = target: Pyruvate kinase PKM (Homo sapiens) (UniProt P14618); experiment: qHTS Assay for Activators of Human Muscle Pyruvate Kinase (AID 954; active = well fitted curve in the direction sought with a large enough effect, not every such curve was filed as active)
Method in brief: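 Human PKM2 activity is measured as ATP generation, detected by luciferase-coupled luminescence. The enzyme (0.1 nM) acts on 0.5 mM PEP and 0.1 mM ADP for 1 h at ambient temperature; data are normalized to uninhibited and full-inhibition wells.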

[5] = MultiTox-Fluor Cytotoxicity Assay - LYMP1-002 - Live Cells (AID 955)
Method in brief: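 Human lymphoblastoid LYMP1-002 cells, 2500/well, treated 16 h at 37 C in complete medium. Live-cell protease activity via GF-AFC fluorescence (Ex/Em 405/510) after 60 min reagent incubation; AC50 from Hill fits.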

[6] = MultiTox-Fluor Cytotoxicity Assay - LYMP1-002 - Dead Cells (AID 960); also: nearly all actives have a fitted effect of over 60% in size
Method in brief: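 Human lymphoblastoid LYMP1-002 cells, 2500/well, treated 16 h at 37 C; dead-cell protease cleavage of bis-AAF-R110 read by fluorescence (485/520); normalized to DMSO and 15 uM tetraoctylammonium bromide; AC50 from Hill fit.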

[7] = MultiTox-Fluor Cytotoxicity Assay - LYMP1-003 - Dead Cells (AID 961); also: nearly all actives have a fitted effect of over 70% in size
Method in brief: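 Dead-cell protease release, detected as bis-AAF-R110 fluorescence at 485/520 nm, was measured in LYMP1-003 cells after 16 h compound treatment at 37 C. AC50 values came from Hill-modeled qHTS curves normalized to DMSO (0%) and 15 uM tetraoctylammonium bromide (100%).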

[8] = MultiTox-Fluor Cytotoxicity Assay - LYMP1-003 - Live Cells (AID 962);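 also: cytotoxic hits lower the live-cell protease signal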
Method in brief: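 LYMP1-003 lymphoblastoid cells, 2500/well in complete medium, treated 16 h at 37 C; live-cell protease cleavage of GF-AFC read by fluorescence (Ex/Em 405/510) after 60 min reagent; AC50 from Hill fits of concentration-response.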

[9] = Cell Viability - LYMP1-003 - Assay at 24 hr (AID 963)
Method in brief: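 Human lymphoblastoid LYMP1-003 cells, 2500/well, treated 24 h at 37 C in complete medium. Viability read as intracellular ATP by CellTiter-Glo luminescence after 30 min at room temperature; AC50 from Hill-equation fits of qHTS concentration-response.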

[10] = Cell Viability - LYMP1-003 - Assay at 40 hr (AID 964); also: series mostly up to about 92 µM; nearly all actives have a fitted effect of over 60% in size
Method in brief: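 LYMP1-003 human lymphoblastoid cells, 2500/well, preincubated 5 h at 37 C, then treated with compound for 40 h at 37 C. Intracellular ATP read by CellTiter-Glo luminescence after 30 min at room temperature; AC50 from Hill-equation fits.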

[11] = Cell Viability - LYMP2-003 (AID 965);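 also: cells exposed to compounds for 24 h before reading; nearly all actives have a fitted effect of over 50% in size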
Method in brief: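 Human lymphoblastoid cells (2500/well) were pre-incubated 5 hr at 37 C, then exposed to compounds over a concentration range for 24 hr at 37 C. Intracellular ATP was read by CellTiter-Glo luminescence; AC50 came from Hill-equation fits.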

[12] = Cell Viability - LYMP2-004 (AID 966); also: nearly all actives have a fitted effect of over 65% in size
Method in brief: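 Lymphoblastoid LYMP2-004 cells, 2500 per well, were preincubated for 5 hr and then treated with compound for 24 h at 37 C in complete medium. Viability was read as cellular ATP by CellTiter-Glo luminescence, and AC50 values were taken from Hill fits to concentration-response data.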

[13] = Cell Viability - LYMP2-005 (AID 967); also: series mostly up to about 92 µM
Method in brief: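 CellTiter-Glo luminescence (cellular ATP) read-out; LYMP2-005 lymphoblastoid cells, 2500/well, 5 h pre-incubation, then 24 h compound exposure at 37 C in complete medium. Tetraoctylammonium bromide positive control; AC50 by standard Hill fit.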

[14] = Cell Viability - LYMP2-009 (AID 968); also: series mostly up to about 92 µM; nearly all actives have a fitted effect of over 55% in size
[15] = Cell Viability - LYMP2-011 (AID 969); also: nearly all actives have a fitted effect of over 60% in size
Method in brief: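 2500 cells/well in complete medium, compound-treated 24 h at 37 C. Viability read as intracellular ATP by CellTiter-Glo luminescence after 30 min at room temperature. AC50 from Hill fits of qHTS concentration-response data.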

[16] = Cell Viability - LYMP2-013 (AID 970); also: series mostly up to about 92 µM; nearly all actives have a fitted effect of over 55% in size
Method in brief: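 Human lymphoblastoid LYMP2-013 cells, 2500/well, treated 24 h at 37 C in complete medium; viability as intracellular ATP by CellTiter-Glo luminescence after 30 min. AC50 from Hill fits of qHTS concentration-response.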

[17] = Cell Viability - LYMP2-015 (AID 971); also: nearly all actives have a fitted effect of over 55% in size
Method in brief: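 LYMP2-015 human lymphoblastoid cells (2500/well) in complete medium, compound-treated 24 h at 37 C; viability read as cellular ATP by CellTiter-Glo luminescence after 30 min at room temperature. AC50 from Hill-equation fits of qHTS concentration-response data.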

[18] = Cell Viability - LYMP2-017 (AID 972); also: series mostly up to about 92 µM; nearly all actives have a fitted effect of over 55% in size
Method in brief: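 LYMP2-017 human lymphoblastoid cells (2500/well) settled 5 hr at 37 C, then exposed to compound 24 hr at 37 C in complete medium. Viability taken as intracellular ATP by CellTiter-Glo luminescence after 30 min at RT; AC50 from Hill fits.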

[19] = Cell Viability - LYMP2-019 (AID 973); also: nearly all actives have a fitted effect of over 55% in size
Method in brief: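 Human lymphoblastoid LYMP2-019 cells (2500/well) preincubated 5 h at 37 C, then treated 24 h at 37 C in complete medium. Viability by CellTiter-Glo ATP luminescence after 30 min at room temperature; AC50 from Hill fits.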

Measured: Potency

Chain of Pyruvate kinase PKM (Homo sapiens) (P14618 whole entry, looked up): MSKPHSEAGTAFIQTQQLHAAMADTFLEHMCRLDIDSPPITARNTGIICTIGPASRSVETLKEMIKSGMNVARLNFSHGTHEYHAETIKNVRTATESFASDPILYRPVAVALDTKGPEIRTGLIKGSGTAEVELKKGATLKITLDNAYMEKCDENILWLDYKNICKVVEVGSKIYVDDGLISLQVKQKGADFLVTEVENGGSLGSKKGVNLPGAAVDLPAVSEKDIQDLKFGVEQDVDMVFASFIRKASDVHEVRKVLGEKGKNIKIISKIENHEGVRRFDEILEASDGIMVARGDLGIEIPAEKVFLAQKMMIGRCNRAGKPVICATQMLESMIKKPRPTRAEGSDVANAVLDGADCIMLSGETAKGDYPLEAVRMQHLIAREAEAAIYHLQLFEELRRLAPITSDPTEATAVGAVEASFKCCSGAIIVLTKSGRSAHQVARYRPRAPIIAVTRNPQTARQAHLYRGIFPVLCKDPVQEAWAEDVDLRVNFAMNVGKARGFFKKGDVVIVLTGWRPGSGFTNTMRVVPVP

O=c1[nH]cnc2[nH]ncc12
inactive: all assays above

CC(C)(Sc1ccc(CCN(CCCCC2CCCCC2)C(=O)NC2CCCCC2)cc1)C(=O)O
inactive: [4]

Cc1cn[nH]c1
inactive: [4]

O=c1n(CCCN2CCN(c3cccc(Cl)c3)CC2)nc2ccccn12
inactive: [4]

CN1CCN(CCCN2c3ccccc3Sc3ccc(C(F)(F)F)cc32)CC1
inactive: [4]

NNCCc1ccccc1
inactive: [4]
